Data on eleven compounds can be found in PubChem BioAssay (NCATS).

A short description of experiment [1]: AP1 Signaling Pathway (AID 357).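 Note: ME-180 reporter cells stimulated with EGF at its EC50 level; % is set by controls: 0 for no effect and ±100 for the full control effect.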 As to conditions: ME-180 AP-1-bla reporter, EGF-induced, beta-lactamase ratio, 5 h. The gist of the method:
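AP-1-bla ME-180 cells, Opti-MEM + 0.5% dialyzed FBS, plated overnight 37 °C. Cpd titration + EC50 EGF, 5 h 37 °C. CCF4 2.5 h RT; ex 405, em 460/530 ratio → %activity, AC50.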

Experiment [2] deals with Cytochrome P450 1A2 (Homo sapiens) (UniProt P05177). Put plainly: p450-cyp1a2 (AID 410; calls by dose curve; note: potency is the fitted concentration of half-maximal effect;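 for activity change, negative = inhibition: -100% = full effect of reference inhibitor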). As to conditions: recombinant CYP1A2, luciferin-ME demethylation, luminescence; series mostly up to 57 µM. The essentials: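 Read-out is luminescence from luciferin produced by CYP1A2 demethylation of Luciferin-ME (100uM, at Km). Detection reagent stopped the 60 min NADPH-dependent reaction; signals were normalized to 57 uM furafylline.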

A short description of experiment [3]: Stat Signaling Pathway (AID 446).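 Note: ME-180 cervical cancer cells given 40 pM IL-6 alongside compound; SIE-controlled beta-lactamase reporter measured as 460/530 nm FRET emission ratio; % is set by controls: 0 for no effect and ±100 for the full control effect.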 As to conditions: ME-180 (cervical carcinoma) SIE beta-lactamase reporter, IL-6 stimulated, 5 h. The gist of the method:
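Overnight-plated ME-180 cells bearing a STAT Inducible Element beta-lactamase reporter; 5 h co-exposure to compound and 40 pM IL-6; values normalized to 300 pM IL-6 and 125 nM JAK inhibitor controls.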

The target of experiment [4] is Mitogen-activated protein kinase 10 (Mus musculus) (UniProt Q61831). Kind of experiment: JNK3 AlphaScreen Assay (AID 530).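 For activity change, negative = inhibition: signal reports phosphorylation of biotinylated GST-cJun 1-79 at Ser73 with 10 µM ATP; % is set by controls: 0 for no effect and ±100 for the full control effect.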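 Note: kinase came from lysate of stimulated human HepG2 cells.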 Note: potency is the fitted concentration of half-maximal effect. The following applies: JNK3 lysate, c-Jun phosphorylation; series mostly up to 57.1 µM. The gist of the method:
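Biotinylated GST-cJun(1-79) served as substrate for JNK3 in HepG2 lysates stimulated with IL-1beta and TNF-alpha. ATP was 10 uM final, pH 7.6. Ser73 phosphorylation was quantified by AlphaScreen (680 nm excitation).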
Background: Bead proximity is the source of the signal in Alpha formats.

The target in experiment [5] is 3',5'-cyclic-AMP phosphodiesterase 4B (Homo sapiens) (UniProt Q07343). Put plainly: qHTS Assay for Inhibitors of PDE-IV (AID 607; active = well fitted activation curve with a large enough effect in the main read-out, with a control signal flat, not every such curve was filed as active; note: % of control where 0% means no effect). The following applies: HEK293 ACTOne CNG channel cells, membrane potential fluorescence; series mostly up to 22.9 µM. The gist of the method:
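Live HEK293 cells with a modified cyclic nucleotide-gated (CNG) channel report intracellular cAMP via membrane-potential dye fluorescence (ex 535/em 590 nm). Endogenous PDE-IV was targeted. Compounds were tested at up to 22.9 uM final; RO 20-1724 100 uM served as control.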

Experiment [6] in a line: NFAT Signaling Pathway (AID 444).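 Note: carbachol stimulus at about its EC50 of 1 µM final; % is set by controls: 0 for no effect and ±100 for the full control effect.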 The following applies: Jurkat NFAT-bla M1, carbachol, beta-lactamase ratio, 5 h; at 38 µM (top of the series) unless noted. The gist of the method: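 Jurkat cells carrying an NFAT-driven β-lactamase reporter and co-transfected muscarinic M1 receptor were treated with compound plus carbachol (1 uM final, an EC50 level) for 5 h at 37 °C. CCF4 loading followed for 1 h at RT; 460/530 nm ratio gave %activity.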

Experiment [7] deals with Glucocorticoid receptor (Homo sapiens) (UniProt P04150). Put plainly: GR-GFP Redistribution (AID 450;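 active = compounds whose dose series gives a full or clear partial fitted curve of increased nuclear translocation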; note: potency is the fitted concentration of half-maximal effect). The following applies: U2OS GR-GFP nuclear translocation, laser cytometry, 2 h.
Experiment [8] shares this target. Kind of experiment: GR-EFC Redistribution (AID 451; calls by dose curve; note: potency is the fitted concentration of half-maximal effect). As to conditions: CHO-K1 GR-EFC translocation, beta-gal luminescence, 2 h. The gist of the method: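 CHO-K1 cells stably expressing nuclear-localized β-gal enzyme acceptor and GR fused C-terminally to the enzyme donor fragment; ligand-driven nuclear translocation restores β-gal by complementation. Compounds titrated up to 46 uM final, 2 h at 37 °C; luminescence read.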

Several values for one entry are separate records, joined by “and”; a condition that tells them apart may be missing. Equal values may be shown once. A number with no mark means an inactive call. Records with an inconclusive call do not appear. Activity calls are given as the source filed them. Unless noted, calls come from the whole dose curve; as a rule, active = well fitted curve in either direction with a large enough effect (not every such curve was filed as active); inconclusive = small, poorly fitted or top-dose-only effect, or another doubt; inactive = flat fitted curve, though single readings scatter.

Chain of 3',5'-cyclic-AMP phosphodiesterase 4B (Homo sapiens) (Q07343 whole entry, looked up): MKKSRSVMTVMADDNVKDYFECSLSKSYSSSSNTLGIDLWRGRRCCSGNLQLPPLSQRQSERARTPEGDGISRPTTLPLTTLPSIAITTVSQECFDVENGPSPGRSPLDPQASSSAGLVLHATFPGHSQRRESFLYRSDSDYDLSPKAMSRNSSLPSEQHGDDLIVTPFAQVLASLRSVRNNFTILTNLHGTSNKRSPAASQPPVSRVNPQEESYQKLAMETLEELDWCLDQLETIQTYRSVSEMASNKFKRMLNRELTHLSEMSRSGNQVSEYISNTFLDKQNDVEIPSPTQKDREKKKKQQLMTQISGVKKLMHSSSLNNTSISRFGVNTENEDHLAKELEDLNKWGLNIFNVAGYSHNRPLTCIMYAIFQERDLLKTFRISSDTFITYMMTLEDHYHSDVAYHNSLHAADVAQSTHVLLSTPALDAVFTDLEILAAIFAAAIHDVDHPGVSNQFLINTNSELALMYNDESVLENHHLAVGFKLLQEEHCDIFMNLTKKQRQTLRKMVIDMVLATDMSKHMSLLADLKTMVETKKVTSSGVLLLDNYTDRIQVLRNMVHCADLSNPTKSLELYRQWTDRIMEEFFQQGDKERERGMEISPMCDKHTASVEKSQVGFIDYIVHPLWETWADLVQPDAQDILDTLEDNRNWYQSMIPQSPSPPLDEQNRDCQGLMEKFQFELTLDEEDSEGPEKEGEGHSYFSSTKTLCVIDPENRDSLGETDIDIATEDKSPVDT
Chain of Glucocorticoid receptor (Homo sapiens) (P04150 whole entry, looked up, the tested form may be a part): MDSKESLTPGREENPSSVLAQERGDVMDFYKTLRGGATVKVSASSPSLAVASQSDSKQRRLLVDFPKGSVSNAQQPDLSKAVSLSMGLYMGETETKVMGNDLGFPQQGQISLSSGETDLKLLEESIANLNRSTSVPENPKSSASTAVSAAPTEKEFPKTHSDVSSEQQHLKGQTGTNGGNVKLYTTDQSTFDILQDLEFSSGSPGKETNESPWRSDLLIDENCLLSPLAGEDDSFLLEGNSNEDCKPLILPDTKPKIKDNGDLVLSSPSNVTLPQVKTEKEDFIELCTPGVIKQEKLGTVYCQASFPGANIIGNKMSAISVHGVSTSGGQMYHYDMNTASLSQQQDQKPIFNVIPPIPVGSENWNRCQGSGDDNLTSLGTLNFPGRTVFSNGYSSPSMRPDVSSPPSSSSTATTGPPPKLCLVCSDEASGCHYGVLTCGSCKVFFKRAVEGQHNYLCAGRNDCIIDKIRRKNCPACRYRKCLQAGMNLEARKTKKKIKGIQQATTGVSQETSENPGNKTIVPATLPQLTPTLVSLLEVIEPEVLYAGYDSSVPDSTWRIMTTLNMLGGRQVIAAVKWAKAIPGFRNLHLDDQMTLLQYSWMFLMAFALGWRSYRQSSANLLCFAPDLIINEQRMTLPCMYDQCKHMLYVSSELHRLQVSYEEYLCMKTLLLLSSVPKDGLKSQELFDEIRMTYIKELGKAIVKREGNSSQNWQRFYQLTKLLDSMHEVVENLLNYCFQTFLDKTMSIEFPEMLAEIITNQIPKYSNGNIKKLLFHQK
Chain of Cytochrome P450 1A2 (Homo sapiens) (P05177 whole entry, looked up): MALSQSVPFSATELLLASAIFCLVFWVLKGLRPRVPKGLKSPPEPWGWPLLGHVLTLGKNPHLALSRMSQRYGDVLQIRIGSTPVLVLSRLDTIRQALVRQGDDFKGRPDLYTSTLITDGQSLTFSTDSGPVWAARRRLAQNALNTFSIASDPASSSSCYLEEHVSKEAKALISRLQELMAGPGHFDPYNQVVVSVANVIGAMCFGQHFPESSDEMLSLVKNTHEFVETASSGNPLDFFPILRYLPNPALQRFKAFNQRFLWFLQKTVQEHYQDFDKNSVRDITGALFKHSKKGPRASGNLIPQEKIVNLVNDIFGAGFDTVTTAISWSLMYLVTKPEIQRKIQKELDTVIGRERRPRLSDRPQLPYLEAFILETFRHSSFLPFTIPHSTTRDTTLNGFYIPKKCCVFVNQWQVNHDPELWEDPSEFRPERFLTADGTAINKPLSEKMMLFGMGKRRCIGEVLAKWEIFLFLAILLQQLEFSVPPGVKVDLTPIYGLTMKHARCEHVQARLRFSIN

As for `N#C/C(=C\c1ccc(O)c(O)c1)C(=O)NCCCc1ccccc1`, the activity change, negative = inhibition in experiment [1] (at 17.2 µM (top of the series)) is -12.8%. The Potency is 12.6 µM (active) in experiment [2] and 10 µM (active) in experiment [4]. The activity, negative = inhibition in experiment [3] (at 17.2 µM (top of the series)) was -22.9%; in experiment [3] (at 38 µM (top of the series)) it was -10.2%. The outcome in experiment [5] was inactive.

In the case of `CCCCN1CCC(n2c(=O)[nH]c3ccccc32)CC1`, the activity change, negative = inhibition in experiment [1] (at 38 µM (top of the series)) was -4.94%; in experiment [6], 4.7%. In addition, the Potency entry in experiment [2] was “inactive”. Moreover, the Potency in experiment [7] and in experiment [8] was greater than 46 µM in each case. Besides, the outcome in experiment [5] was inactive.

Take `Cc1ccc(O)c(N=Nc2ccccc2)n1`: the activity change, negative = inhibition in experiment [1] (at 38 µM (top of the series)) is 17.2%; in experiment [6] it was -10.8%. For the same compound, in experiment [2], the Potency is 794 nM (active) and 158 nM (active). Also, the activity, negative = inhibition in experiment [3] (at 38 µM (top of the series)) was -4.23%. Moreover, the Potency result in experiment [4] is “inactive”. Also, the call in experiment [5] was inactive.

On to `NCCCCC(=O)O`, for which the results for the activity change, negative = inhibition in experiment [1] (at 38 µM (top of the series)) and in experiment [6] were -6.31% and -1.14%, respectively. The Potency entry in experiment [2] and in experiment [4] was “inactive” in each case. The activity, negative = inhibition in experiment [3] (at 38 µM (top of the series)) is 0.307%. The compound was called inactive in experiment [5].

As for `N#C/C(=C\c1ccc(O)c(O)c1)C(=O)NCc1ccccc1`, the figures for the activity change, negative = inhibition in experiment [1] (at 38 µM (top of the series)) and in experiment [6] were -8.08% and -14.7%, respectively. Besides, in experiment [2], the Potency was 12.6 µM (active) and 7.94 µM (active). For the same compound, the activity, negative = inhibition in experiment [3] (at 38 µM (top of the series)) was -18.4%. The Potency result in experiment [4] was “inactive”. For the same compound, the call in experiment [5] was inactive.

Consider `Cc1cc(NC(=O)Nc2ccc3c(ccn3C)c2)sn1`, for which the activity change, negative = inhibition in experiment [1] (at 38 µM (top of the series)) was -21.3%; in experiment [6], 10.3%. For the same compound, the Potency in experiment [2] was 10 µM (active) and 5.01 µM (active); in experiment [8], greater than 46 µM. Further, in experiment [5], the outcome was inactive.

`C[N+](C)(CCCCCC[N+](C)(C)CCCN1C(=O)c2cccc3cccc(c23)C1=O)CCCN1C(=O)c2cccc3cccc(c23)C1=O`: in experiment [1] (at 38 µM (top of the series)), the activity change, negative = inhibition was 14%. Further, the Potency entry in experiment [2] and in experiment [4] was “inactive” each time. In experiment [3] (at 38 µM (top of the series)), the activity, negative = inhibition was 0.109%. Further, in experiment [8], the Potency is greater than 46 µM. Besides, the call in experiment [5] was inactive.

Take `Cc1c(N)c(=O)n(-c2ccccc2)n1C`: the activity change, negative = inhibition is 7.65% in experiment [1] (at 17.2 µM (top of the series)) and -9.93% [at 17.2 µM] in experiment [6]. The activity, negative = inhibition in experiment [3] (at 17.2 µM (top of the series)) is 3.23%. Besides, in experiment [8], the Potency is greater than 20.6 µM. Moreover, the Potency result in experiment [4] is “inactive”. For the same compound, the call in experiment [5] was inactive.

Regarding `COc1ccccc1N1CCN(CCCCNS(=O)(=O)c2cccc3c(N(C)C)cccc23)CC1`, the activity change, negative = inhibition in experiment [1] (at 38 µM (top of the series)) is 1.98%. Further, the Potency result in experiment [2] is “inactive”. Also, the activity, negative = inhibition in experiment [3] (at 38 µM (top of the series)) was -7.18%. In addition, the Potency in experiment [7] and in experiment [8] was greater than 46 µM throughout. The call in experiment [5] was inactive.

As for `CCCN(CC1CC1)c1nc(C)nc(Nc2c(Cl)cc(Cl)cc2Cl)c1Cl`, the activity change, negative = inhibition in experiment [1] (at 38 µM (top of the series)) was 18.7%. Moreover, the Potency entry in experiment [2] was “inactive”. In addition, the activity, negative = inhibition in experiment [3] (at 38 µM (top of the series)) was -12.8%. Besides, the Potency in experiment [7] and in experiment [8] was greater than 46 µM each time. Besides, the call in experiment [5] was inactive.

In the case of `Fc1ccc(C(OCCCc2cnc[nH]2)c2ccc(F)cc2)cc1`, the activity change, negative = inhibition in experiment [1] (at 38 µM (top of the series)) is 26.5%. In addition, the Potency was 0.1 µM (active) in experiment [2] and greater than 46 µM in experiment [7]. Besides, the activity, negative = inhibition in experiment [3] (at 38 µM (top of the series)) is 27.8%. In addition, the Potency entry in experiment [4] was “inactive”. In experiment [5], the call was inactive.
